The list is not random: actives were taken first. Their share in the collection is about 0.92%.
RXFP1 ag = qHTS Assay for Agonists of the Relaxin Receptor RXFP1 | HEK293T-RXFP1 cAMP TR-FRET, 30 min; response scale: percent of porcine relaxin response, buffer zero | Potency, µM (titrated, usually from 57.5 µM), hits mostly activators | actives 0.3% (n = 370,000) | Relaxin receptor 1 (Homo sapiens), Q9HBX9; also: nearly all actives have a fitted effect of over 60% in size
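cAMP rise read by TR-FRET after 30 min, 37C compound exposure (up to 58 uM) in RXFP1-transfected HEK293 cells with Ro 20174 present. EC50 from Hill-equation fits, with 29 nM porcine relaxin as 100% and buffer as basal.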
GALK inh = qHTS Assay for Inhibitors of Human Galactokinase (GALK); P51570; Purified GALK, Kinase-Glo residual ATP luminescence; Potency, µM (highest dose often 57.5 µM), most hits filed as inhibitors; actives 0.007% (n = 270,000)
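Quantitative HTS: GALK 5 nM, ATP 35 uM, galactose 100 uM, 1 h room temperature, then luciferase-based ATP detection.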
Luc counter = Counterscreen for Luciferase (Kinase-Glo TM) Inhibition. Luciferin 4-monooxygenase (Photuris pensylvanica), Q27757. Kinase-Glo luciferase, ATP luminescence, 8 min. Potency, µM (top dose mostly 38.3 µM), most hits filed as inhibitors. actives 0.28% (n = 200,000). AID 1379, 2008; also: nearly all actives have a fitted effect of over 60% in size
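Light output from Kinase-Glo luciferase with luciferin and 10 uM ATP in 50 mM imidazole pH 7.2, KCl, MgCl2, Tween 20, BSA; compound pin-delivered, 8-min ambient incubation, then luminescence read.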
miR-21 reporter = qHTS Assay for Modulators of miRNAs and/orActivators of miR-21 | Potency, µM (highest dose often 38.3 µM), hits mostly activators | 340,000 tested, under 10 active | HeLa miR-21 FLuc reporter, luciferase, 48 h;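 also: miR-21 action dims this reporter so a rising signal means less miR-21 action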
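Using DMEM plus 10% FBS, HeLa miR-21-FLuc cells are incubated with test compounds (final up to about 40uM) for 48 hours; firefly luciferase signal is then imaged following reagent-mediated lysis.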
RXFP1 antagonist = qHTS Assay for Antagonists of the Relaxin Receptor RXFP1 | HEK293-RXFP1, relaxin-stimulated cAMP HTRF, 30 min; stronger effect = lower value | actives 0.59% (n = 350,000) | activity change, negative = inhibition, % at 57.5 µM;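 active = activity change of -60% or lower, but not beyond a set lower limit; inconclusive = change between -60% and -40%, or beyond the set limit; inactive = change above -40%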
PKM2 activator = qHTS Assay for Activators of Human Muscle isoform 2 Pyruvate Kinase | Pyruvate kinase PKM (Homo sapiens), P14618 | purified PKM2, Kinase-Glo ATP luminescence, activation; response scale: 0% is enzyme alone, no compound | Potency, µM (titrated, usually from 57.5 µM), actives largely listed as activators | actives 0.34% (n = 260,000); also: nearly all actives have a fitted effect of over 55% in size
Target sequence (P14618 whole entry, looked up, canonical isoform): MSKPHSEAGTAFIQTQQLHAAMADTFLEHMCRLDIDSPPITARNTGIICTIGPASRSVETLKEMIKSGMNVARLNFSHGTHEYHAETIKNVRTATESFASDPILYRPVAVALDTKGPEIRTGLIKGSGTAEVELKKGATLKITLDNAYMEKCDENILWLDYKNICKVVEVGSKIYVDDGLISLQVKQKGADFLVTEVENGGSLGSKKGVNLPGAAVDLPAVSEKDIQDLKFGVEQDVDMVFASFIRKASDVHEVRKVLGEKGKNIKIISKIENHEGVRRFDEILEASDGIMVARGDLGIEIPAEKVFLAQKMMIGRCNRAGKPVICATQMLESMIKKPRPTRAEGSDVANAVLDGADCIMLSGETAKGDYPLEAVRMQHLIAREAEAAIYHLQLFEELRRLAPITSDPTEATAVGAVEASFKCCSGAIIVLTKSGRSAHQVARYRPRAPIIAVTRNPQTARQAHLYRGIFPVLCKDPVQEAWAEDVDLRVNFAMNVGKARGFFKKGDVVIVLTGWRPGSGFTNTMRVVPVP
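Purified hPK-M2 (>95% pure) converted ADP (0.1 mM final) to ATP with 0.5 mM PEP in 50 mM imidazole pH7.2, KCl, MgCl2, Tween 20, BSA; 1 h at room temperature. ATP detected by Kinase-Glo luminescence.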
Numbers stand for hits; - = inactive; ? = inconclusive; . = no result given; [ ] = another dose, or the depositor's remark. Unless noted, calls follow the shape of the dose curve; as a rule, active = well fitted curve in the direction sought with a large enough effect; inconclusive = small, poorly fitted or top-dose-only effect, or another doubt; inactive = no such curve, though single readings can be large; an effect the other way counts as inactive or inconclusive.

SMILES | RXFP1 ag | GALK inh | Luc counter | miR-21 reporter | RXFP1 antagonist | PKM2 activator
O=C(CSc1n[nH]c(-c2cccs2)n1)N1CCN(S(=O)(=O)c2ccccc2)CC1 | - | - | - | - | - | 25µM
Cc1ccc(CN2CC(C(=O)Nc3cc(C)ccn3)CC2=O)cc1 (stereo not drawn) | - | . | . | . | -118 | .
CC1CN(c2ccc([N+](=O)[O-])c(NCCOc3ccc(Cl)cc3)c2)CC(C)N1 (stereo not drawn) | - | - | . | ? | -97 | -
O=C(CCN1C(=O)/C(=C/c2ccccc2Cl)SC1=S)NNC(=O)c1ccccc1O | - | - | . | - | -70.6 | -
Cc1csc(NC(=O)c2cn3ccccc3n2)n1 | - | - | 10µM | ? | - | -
CC(C)C(=O)Nc1cccc(C(=O)Nc2nnc(CC(C)(C)C)s2)c1 | - | . | . | - | - | .
CCCCOC(=O)C1=C(C)N(C)C(=O)NC1c1cc2c(cc1Br)OCO2 (stereo not drawn) | . | . | . | . | - | .
COc1c2c(cc3c1C(NC(N)=O)[N+](C)(C)CC3)OCO2 (stereo not drawn) | . | . | - | . | . | .
CSc1ccc(CN2CCN(C(=O)CC(C)C)CC2)cc1 | - | - | . | - | -63 | -
O=[N+]([O-])c1ccc(Cl)c(S(=O)(=O)/N=C(/c2ccccc2)N2CCOCC2)c1 | - | - | - | - | -61 | -
O=C(CCN1C(=O)/C(=C/c2cccs2)SC1=S)Nc1cccc(O)c1 | - | - | . | - | ? | 5.01µM
COc1ccc(CO/N=C/c2c(C)[nH]c(=O)[nH]c2=O)cc1 | - | - | - | - | - | 25µM
COc1ccc(-n2nc(C(=O)NCC(=O)NCCCN3CCOCC3)c3ccccc3c2=O)cc1Cl | ? | - | . | - | - | .
Cn1c(SCc2nnc(-c3ccc(F)cc3)o2)nnc1C1COc2ccccc2O1 (stereo not drawn) | - | - | - | - | - | -
CN(CC(=O)Nc1ccc(Cl)c(Cl)c1)Cc1nnc(-c2ccc(F)cc2)o1 | - | - | . | - | -63 | -
O=C(COC(=O)/C=C/c1ccc([N+](=O)[O-])cc1)Nc1ccc2[nH]c(=O)[nH]c2c1 | - | . | . | . | -69 | .
O=C(CN1C(=O)/C(=C/c2ccccc2Cl)SC1=S)NC1C=CS(=O)(=O)C1 (stereo not drawn) | - | - | . | - | -60.9 | .
Cc1ccc(O)c(N=Nc2ccccc2)n1 | . | . | 2.8µM | . | . | .
Cc1ccc(N2C(=O)c3ccccc3C2O)nc1 (stereo not drawn) | - | - | 4.5µM | - | . | -
Cc1ccc(N2C(=O)c3ccccc3C2Nc2ccccc2F)nc1 (stereo not drawn) | - | - | - | - | - | -
CCCCNC(=O)c1cnn2c(C)c(Cc3c(C)cc(C)cc3C)c(C)nc12 | - | . | . | ? | -60.9 | .
COc1ccc(NC(=O)c2c(NCc3cccc(F)c3)sc3c2CCC3)c(OC)c1 | - | . | . | - | -61.8 | .
C=CC1=C2C=C(C3CC3)N(C3CCCCC3)C=C2C(=O)C(C)(OC(=O)c2ccco2)C1=O (stereo not drawn) | . | . | -[7.66 µM] | . | . | -[11.5 µM]
CSc1ncc(C(=O)NCc2ccc(F)cc2)c(-c2ccccc2)n1 | ? | . | . | - | - | .
CCOc1ccc(C(=O)c2cn(CC(=O)Nc3ccc(OC)cc3)c3cc4c(cc3c2=O)OCO4)cc1 | 25µM | . | . | - | . | .
SMILES | RXFP1 ag | GALK inh | Luc counter | miR-21 reporter | RXFP1 antagonist | PKM2 activator
CC1CN(c2ccc([N+](=O)[O-])c(NCCOc3ccccc3)c2)CC(C)N1 (stereo not drawn) | - | - | . | - | - | -[11.5 µM]
COc1ccc(-n2nc(C(=O)NCC(=O)NCCCN3CCOCC3)c3ccccc3c2=O)cc1OC | 14µM | - | . | - | - | -
CCCOc1ccccc1C1C(C(=O)Nc2ccccc2)=C(C)Nc2nnnn21 (stereo not drawn) | - | . | . | - | - | .
CC(=O)NC12CC3CC(C1)CC(C(=O)NCc1ccc(C)cc1)(C3)C2 | - | - | . | - | -68 | -
Cc1ccc(C(=O)Nc2sc3c(c2C(=O)O)CCCC3)o1 | - | - | . | - | - | -
C[N+](C)(C)C(C1=CCCC1=O)c1ccccc1 (stereo not drawn) | . | . | -[7.66 µM] | . | . | .
CC1CCCCN1CCCNC(=O)c1ccc(Cc2nc3ccccc3[nH]2)cc1 (stereo not drawn) | . | . | - | . | . | .
Cc1ccc(C(=O)Nc2sc3c(c2C(=O)O)CCCCC3)o1 | - | - | 7.94µM | ? | - | -
Cc1nc2c(C(=O)NCCC(C)C)c[nH]n2c(=O)c1Cc1ccccc1F | - | - | - | - | -101 | -
N#Cc1ccc(OCC(=O)N2CCN(S(=O)(=O)c3cccs3)CC2)cc1 | - | - | - | - | - | 18µM
Cn1c(SCc2ccc(C(C)(C)C)cc2)nnc1C1COc2ccccc2O1 (stereo not drawn) | - | . | . | - | -69 | -
CN1CCN(CCCBr)CC1 | . | . | -[7.66 µM] | . | . | .
Cc1ccc(NC(=O)CN2C(=O)S/C(=C/c3ccc(O)c([N+](=O)[O-])c3)C2=O)cc1C | - | - | - | - | -63 | ?
O=C(Nc1cc2ccc(O)cc2oc1=O)c1ccc(F)cc1 | - | . | . | - | - | .
Cc1ccc(F)cc1NC(=O)c1sc2ncn(CC(=O)N3CCN(c4ccccn4)CC3)c(=O)c2c1C | 15.8µM | - | . | - | - | .
CC(C)Oc1cccc(C(=O)C2CCCN(Cc3cnc(N4CCOCC4)s3)C2)c1 (stereo not drawn) | - | - | - | - | -65 | -
Cc1ccc(S(=O)(=O)c2nc(-c3cccs3)oc2SC(C)C)cc1 | - | . | . | - | - | .
COc1ccc(C(C)NCCC(c2ccc(OC(C)C)cc2)c2ccccc2OC)cc1 (stereo not drawn) | - | - | . | ? | -90 | .
O=C(N/N=C/c1ccc(OCC(=O)N2CCCCC2)cc1)c1ccccc1 | - | - | - | - | - | -
COc1ccc(Cn2c(/C=C/c3ccccc3)nc3ccccc32)cc1 | - | - | ? | - | - | -
CC(C)(Oc1ccc(Cl)cc1)C(=O)OCCCOC(=O)C(C)(C)Oc1ccc(Cl)cc1 | . | . | . | . | - | .
O=S(=O)(c1ccccc1Br)N1CCC(O)(c2cccnc2)CC1 | - | - | - | - | - | -
CC1CCCCN1CCCOC(=O)c1ccc(OC2CCCCC2)cc1 (stereo not drawn) | . | . | . | . | - | .
Cc1ccc(CN2CCN(Cc3ccc(C)o3)[C@@H](C)C2)o1 | . | . | -[7.66 µM] | . | . | .

Source: PubChem
